According to ChEMBL document CHEMBL3988442, “University of Dundee, Small-Polar-MMV Screening Library” (2021):
Hit rate of the full screen: of about 48,000 compounds, about 13,000 (27%) showed an effect of 50% or more. Some of the results follow.

Tested on: Wolbachia pipientis
Experiment: Anti-Wolbachia Cell-Based Screen
Type: functional
Parameters: scale not given: in the data most compounds retested in dose-response had high values
Settings: 5 µM

Compound | Percent Effect [%]
Cn1cnc2c1C(C(=O)N1CCCO1)N(C(=O)c1ccccc1)CC2 (stereo unspecified) | -3.517
COc1ccc(S(=O)(=O)C(F)(F)F)cc1NC(=O)CSC | 25.38
Cc1noc(C)c1-c1cnc(CC2CCN(C(=O)c3cc[nH]n3)C2)cn1 (stereo unspecified) | -12.99
CSC(C)(C)CNC(=O)NC1CCSCC1 | -7.35
COCCN1CCN(CC(=O)NC2(C#N)CCCC2)CC1C (stereo unspecified) | 16.28
COc1ccccc1CNc1ncc(-c2cc(C)no2)c(C(C)C)n1 | 92
Cc1cnc(CNC(=O)[C@@]23CCO[C@@H]2CCN(C2CCCC2)C3)cn1.O=C(O)C(F)(F)F | 116.3
Cc1nc(C(C)(C)C)sc1C(=O)NCCn1cccn1 | 3.617
COc1ccc(N2CCN(C(=O)CCn3nccc3C)CC2(C)C)cc1 | -0.9656
CCOc1ccc2nc(CN3CCC(CN)C3)ccc2c1 (stereo unspecified) | 6.34
Cc1nc(NC(=O)CCc2c(C)nc3cc(O)nn3c2C)sc1C | 101.2
CCOc1ccc2[nH]c(=O)c(CN3CCC(O)CC3)cc2c1 | -5.024
CN(c1ncnc2c1cnn2C)C1CCCN(c2cccnn2)C1 (stereo unspecified) | -20.96
CCN1CCN(C2CCN(Cc3c(C)noc3C)CC2)C1=O | -0.1089
CCc1nc(C)c(C(C)N(C)CCc2ccncc2)s1 (stereo unspecified) | 1.512
CNC(=O)C1CCN(CC(=O)Nc2cc(C(C)C)no2)CC1 | 108.1
Fc1ccc(C2(NCc3ccccc3)CCOCC2)cc1 | -10.48
CC(c1ccco1)N(C(=O)COc1ccc(C#N)cc1)C1CC1 (stereo unspecified) | 1.408
COCCN1CC(=O)c2sc(NCc3ccccc3)nc2C1 | 105.3
CCCc1cc(=O)[nH]c(SCc2ccccn2)n1 | 119.2
CN(C)CCO[C@H]1CN(Cc2ccoc2)[C@@H]2COC[C@H]12.O=C(O)C(F)(F)F.O=C(O)C(F)(F)F | -9.926
CC(=O)N1CCC(c2nnc3ccc(C(=O)NC(C)C)cn23)C1 (stereo unspecified) | 15.69

Compound | Percent Effect [%]
Cc1nn(C)cc1CN(Cc1ccccn1)Cc1ccccc1Cl | 76.4
Cc1nn(C)c(C)c1C(C)NC(=O)Nc1cccnc1N1CCCC1 (stereo unspecified) | 8.996
COCCNC(=O)NCCc1cccc(OC)c1O | -1.079
CCOc1ccc(NC(=O)Nc2cc(N3CCCCC3)ncn2)cc1 | 16.35
O=C(NCCc1cc2nc(-c3ccncc3)ccn2n1)C1CC1 | 124.8
O=C(O)C(F)(F)F.O=C(c1cocn1)N1C[C@@H]2CN(CC3CC3)CCO[C@@H]2C1 | 1.689
CS(=O)(=O)N1CCC(NC(=O)COc2ccc3ccccc3c2)CC1 | 103.7
CCOCCn1nc(C)cc1C(=O)N(C)Cc1cccc2ncccc12 | 6.003
Cn1ccnc1CN1CCc2onc(COCC3CC3)c2C1.O=C(O)C(F)(F)F | 94.95
c1ccc(CCN2CCN(c3ccc4nncn4n3)CC2)cc1 | 80.05
Cc1ccc(S(=O)(=O)N2C[C@H]3C[C@H](NC(=O)c4ccn(C)n4)[C@H]3C2)cc1 | 0.5687
CCN(Cc1cccc(F)c1)c1ccc2nnnn2n1 | 20.24
O=c1n(CC2CC2)nc(C2CCNCC2)n1Cc1ccccc1 | 0.2019
CS(=O)(=O)NCC1CCCCN1Cc1ccccc1C#N (stereo unspecified) | 1.848
COCC(=O)N1CCN(C(=O)C2CCCCC2)[C@@H](C(=O)OC)C1 | -2.41
O=C(O)C(F)(F)F.O=C1N(CC2CCCC2)CCC12CCN(c1ncc(F)cn1)CC2 | 111.9
Cc1cc2c(cc1Cl)C=CC1(CCN(CC(=O)NC3CCCC3)CC1)O2 | 121.2
CN(C)Cc1nnc(C2CCN(c3ncccn3)CC2)n1C1CC1 | -3.805
CC(C)(C)C(=O)N1CCN(Cn2nccc2-c2cccnc2)CC1 | -27.57
CNS(=O)(=O)c1ccc(CNC(=O)c2cccc(C)n2)cc1 | 84.72
Cc1noc(C)c1CN1CCCC(CN(C(=O)OC(C)(C)C)C(C)C)C1 (stereo unspecified) | -2.017
CC(C)CCC(=O)Nc1ncn(CC(=O)N2CCCCCC2)n1 | -19.43

Compound | Percent Effect [%]
O=C(Cc1ccccn1)N1C[C@H](OCc2cccnc2)[C@H]2COC[C@H]21.O=C(O)C(F)(F)F.O=C(O)C(F)(F)F | 111.5
O=C(NCCO)c1coc(CN2CCN(c3ccccc3F)CC2)n1 | 7.764
NC1(C(=O)NCC2CCCN(Cc3ccccc3F)C2)CCCC1 (stereo unspecified) | -12.52
O=C(NCc1cccs1)[C@H]1CC[C@@H]2[C@@H](CCN2Cc2ccoc2)O1.O=C(O)C(F)(F)F | 94.68
Cc1cc(-c2nn(C)c(Cl)c2CN2CCOCC2CC(=O)O)no1 (stereo unspecified) | 1.04
O=C(c1ccn(-c2ccc(F)cc2)n1)N1CCCC(n2ccnc2)C1 (stereo unspecified) | 97.03
O=c1cc(N2CCCC2)cnn1CC(F)F | 95.3
Cc1ccc(C(=O)NCc2cccnc2N(C)C)s1 | 92.24
CCOc1ccnc(N2CCN(C(=O)C(C)(C)C#N)CC2)n1 | 0.4658
Cc1ccsc1CNC(=O)CC1CN(C(=O)OC(C)(C)C)C1 | -25.18
CC(C)c1nnc2n1CCN(C(=O)c1ccc3cc[nH]c3c1)C2 | -4.188
COc1cc(C(=O)N(C)C)ccc1NC(=O)c1ccsc1 | -14.53
O=c1[nH]c(-c2ccncc2)ncc1-c1ccnc(NC2CC2)n1 | 114.3
Cc1noc(C)c1CN1C[C@@H](N(C)Cc2ccco2)[C@H]2OCCC[C@H]21.O=C(O)C(F)(F)F.O=C(O)C(F)(F)F | 12.06
CC(=O)N1CCN(C(=O)CCc2cc(Br)cs2)CC1 | -5.733
Cc1noc(CCCC(=O)NCC(c2ccco2)N2CCCCC2)n1 (stereo unspecified) | -0.8117
O=C(c1ccccn1)N1CCC(Oc2ncccc2Cl)CC1 | 6.011
Cc1cccn2c(=O)cc(CN3CCCC3Cn3cccn3)nc12 (stereo unspecified) | 11.97
N#Cc1ccnc(NCc2cc3n(n2)CCCN(C(=O)C2CCC2)C3)c1 | 115.4
O=c1[nH]nc2c(N3CCOCC3)nccn12 | 105.6
CC(C)(O)CCc1cccc(C(=O)NCCC2=CSC3=NCCCN23)c1 | 99.07
O=C(C1CCOC1)N1CCc2ncnc(C3CC3)c2CC1 (stereo unspecified) | 2.623
